Inconclusive results are not listed. Calls of active or inactive are those of the source. The calls were made as follows: active = hit-call score of the fitted dose curve at least 0.9, where 1 is the maximum; inconclusive = response in the unintended direction; inactive = score below 0.9.
Target: Cellular tumor antigen p53 (Homo sapiens) (UniProt P04637)
Assay: TOX21_p53_BLA_p5_ratio: Tox21 HCT-116 p53 Agonism Beta-lactamase Assay, Ratio, Phase 5 (AID 2283599)
In short: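 Beta-lactamase reporter ratio (blue 460 nm over green 530 nm, 405 nm excitation) after 2 h CCF4-AM loading, in HCT-116 cells exposed 16 h at 37 C to compounds pinned at 217-fold dilution. Increases relative to DMSO baseline scored.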

Sequence of Cellular tumor antigen p53 (Homo sapiens) (P04637 whole entry, looked up): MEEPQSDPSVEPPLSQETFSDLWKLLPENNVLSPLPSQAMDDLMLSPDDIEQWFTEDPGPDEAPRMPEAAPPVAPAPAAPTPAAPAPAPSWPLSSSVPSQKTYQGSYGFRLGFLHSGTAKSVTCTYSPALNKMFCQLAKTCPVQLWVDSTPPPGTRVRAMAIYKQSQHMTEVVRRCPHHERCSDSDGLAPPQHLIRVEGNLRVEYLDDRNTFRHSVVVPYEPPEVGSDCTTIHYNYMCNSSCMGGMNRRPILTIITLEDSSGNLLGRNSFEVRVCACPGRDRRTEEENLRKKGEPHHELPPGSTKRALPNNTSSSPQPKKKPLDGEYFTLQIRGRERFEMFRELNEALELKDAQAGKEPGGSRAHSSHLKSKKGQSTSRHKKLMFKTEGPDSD

**Q.** For `C[Si]1(C)N[Si](C)(C)N[Si](C)(C)N1`, which outcome is on record?
**A.** inactive

**Q.** With `N#CCCCC(C#N)CCC#N` (centres undefined) as the compound, how does the outcome read?
**A.** inactive

**Q.** For `C=C(C)CCCC(C)CCO` (centres undefined), which outcome is on record?
**A.** inactive

**Q.** Which outcome does the source give for `CCCCCCC(C)O` (centres undefined) here?
**A.** inactive

**Q.** For `CC(CCO)CC(C)(C)C` (centres undefined), which outcome is on record?
**A.** inactive

**Q.** Which outcome does the source give for `Cc1cccc(O)c1` here?
**A.** inactive

**Q.** Which outcome does the source give for `CC1=CC(=O)[C@H]2C[C@@H]1C2(C)C` here?
**A.** inactive

**Q.** With `CCCCC1CCCCC(=O)O1` (centres undefined) as the compound, how does the outcome read?
**A.** inactive

System: not listed separately
Assay: TOX21_p53_BLA_p5_viability: Viability Assessment in the Tox21 HCT-116 p53 Agonism Beta-lactamase Assay, Phase 5 (AID 2283600)
In short: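 Counter-readout for cytotoxicity: ATP-dependent luminescence from CellTiter-Glo, read in the beta-lactamase wells after 30 min at RT, following a 16 h compound exposure at 37C.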

**Q.** For `CC(C)CCCC(C)(C)O`, which outcome is on record?
**A.** inactive

**Q.** For `CC(=O)C1=C(C)[C@@H]2C[C@@]3(C1)[C@H](C)CC[C@H]3C2(C)C`, which outcome is on record?
**A.** inactive

**Q.** Which AC50 does the source give for `CCCCC/C=C\C=C\C(=O)OCC` here?
**A.** 47.7 µM (active)

**Q.** Which outcome does the source give for `c1coc(CNc2ncnc3nc[nH]c23)c1` here?
**A.** inactive

**Q.** Which outcome does the source give for `O=C(O)c1ccco1` here?
**A.** inactive

**Q.** With `C[C@H](CCC(=O)O)[C@H]1CC[C@H]2[C@@H]3CC[C@@H]4C[C@H](O)CC[C@]4(C)[C@H]3CC[C@]12C` as the compound, how does the AC50 read?
**A.** 16.3 µM (active)

**Q.** Which outcome does the source give for `OC[C@@H](O)[C@H](O)[C@@H](O)[C@@H](O)CO` here?
**A.** inactive

**Q.** With `CN1CCc2cccc3c2[C@H]1Cc1ccc(O)c(O)c1-3` as the compound, how does the outcome read?
**A.** inactive

**Q.** Which outcome does the source give for `CCOC(=O)CC1(C)OCC(C)O1` (centres undefined) here?
**A.** inactive

**Q.** With `Cc1cccc(O)c1` as the compound, how does the outcome read?
**A.** inactive

**Q.** With `CCCCC1CCCCC(=O)O1` (centres undefined) as the compound, how does the outcome read?
**A.** inactive

— PubChem BioAssay (EPA / NIEHS)
